Screens from PubChem.
TRHR agonist: activates the human TRH receptor | TRHR cells, calcium flux fluo-8, FDSS agonist mode | AID 493084 | 360,000 tested, 0.18% active | P34981 | activation, % at 2 µM; also: 0% is about no effect
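In this calcium-flux screen, cells bearing human TRHR are dye-loaded with fluo-8, baselined for 10 cycles, then exposed to library compounds; positive kinetic calcium responses during the agonist phase mark hits, with TRH as control.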
D1 ag: agonists of human D1 dopamine receptor; P21728; HEK293 T-REx D1 cells, calcium flux, agonist mode; activation, % at 2 µM; 360,000 tested, 1% active; AID 504660; also: 0% is about no effect
Target sequence (P21728 whole entry, looked up): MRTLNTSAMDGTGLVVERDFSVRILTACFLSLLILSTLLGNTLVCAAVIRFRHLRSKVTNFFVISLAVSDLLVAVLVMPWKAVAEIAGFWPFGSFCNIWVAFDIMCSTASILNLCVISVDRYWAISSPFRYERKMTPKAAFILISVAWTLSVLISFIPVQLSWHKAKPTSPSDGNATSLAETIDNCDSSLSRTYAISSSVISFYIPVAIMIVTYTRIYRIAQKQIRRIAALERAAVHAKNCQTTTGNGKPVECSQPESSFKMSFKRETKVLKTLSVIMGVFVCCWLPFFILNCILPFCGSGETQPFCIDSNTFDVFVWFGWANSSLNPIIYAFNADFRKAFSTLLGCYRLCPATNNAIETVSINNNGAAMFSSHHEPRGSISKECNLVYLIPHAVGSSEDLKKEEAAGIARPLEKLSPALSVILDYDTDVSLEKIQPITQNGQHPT
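Agonism was scored from calcium flux recorded over 180 s (1 read/s) after pintool compound addition, following a 10-cycle baseline. Cells were inducible force-coupled HEK293 TREx D1, plated overnight at 30 C and loaded with no-wash calcium dye.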
USP1 inh: blocks the human USP1/UAF1 deubiquitinase complex; 390,000 tested, 0.23% active; O94782; recombinant USP1/UAF1, Ub-Rhodamine cleavage fluorescence; Potency, µM (top dose mostly 57.1 µM), without a hit: at the highest dose activity change, negative = inhibition, actives largely listed as inhibitors; active = well fitted inhibition curve with a large enough effect; inconclusive = small, poorly fitted or top-dose-only effect; inactive = no such curve, though single readings can be large or run the other way; also: potency is read from the fitted curve at half-maximal effect; % is scaled to controls: 0 for no effect and ±100 for the full control effect; nearly all actives have a fitted effect of over 60% in size
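In this screen, compounds sit with the deubiquitinase complex (1nM) for 15 min at room temperature before Ub-Rho is added at 150nM final. Fluorescence rise is then followed for 6 reads every 60 seconds.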
TRHR enhancer: allosterically enhances the human TRH receptor; TRHR cells, fluo-8 calcium fluorescence, EC20 TRH enhancement; enhancement, % at 2 µM; 360,000 tested, 0.66% active; AID 493056; in the data active = enhancement above about 30%; also: 0% is about no effect
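Enhancer read-out: after compound pinning and an initial kinetic agonist-mode read, an EC20 of TRH (10 nM final) was injected and fluo-8 calcium signal (Ex 480/Em 530) followed at 1 s/cycle for 100 cycles in TRHR-expressing cells.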
D1 antag: human D1 dopamine receptor antagonism; activity change, negative = inhibition, % at 10 µM; P21728; 360,000 tested, 3.2% active; HEK293 TREx D1 cells, calcium flux, dopamine EC80; hits give low values; in the data active = activity change below about -30%; also: % is scaled to controls: 0 for no effect and ±100 for the full control effect
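Antagonism measured as reduced calcium response to an EC80 dopamine addition following 180 s compound pre-read; cells were inducible HEK293 Trex D1 plated overnight at 30 C, read kinetically at 1 cycle/sec.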
D1 PAM: human D1 dopamine receptor positive modulation | P21728 | HEK293 TREx D1 cells, calcium flux, dopamine EC20 potentiation | potentiation, % at 10 µM | 360,000 tested, 0.036% active | AID 504651; in the data active = potentiation above about 30%; also: 0% is about no effect
* = called active by the depositor; ? = inconclusive; nt = not tested or not shown; ! = not confirmed by another sample. Most compounds without a hit are left out; they make up all but 4.4% or so of the library. Rule as the data show it, unless noted: active = activation above about 30%; inactive = the rest.

SMILES	TRHR agonist	D1 ag	USP1 inh	TRHR enhancer	D1 antag	D1 PAM
CCOC(=O)Cn1c(COc2ccccc2OC)[n+](C)c2ccccc21	nt	nt	-10.9%	nt	nt	nt
Cn1c2nc(=O)n(-c3ccccc3)c(=O)c-2nc2c1CCCC2	nt	nt	14.1µM*	nt	nt	nt
CCCCCCCCCCOC(=O)Cn1c(COc2ccc(OC)cc2)[n+](C)c2ccccc21	4.2	138.5*	-20.4%	2.7	-17.5	-4.2
CCOc1ccccc1Nc1sc(C(=O)c2ccccc2)c(N)c1S(=O)(=O)c1ccc(C)cc1	0.4	15.1	-13.4%	4.0	12.5	1.6
COc1ccc(S(=O)(=O)N2CCN(C/C=C/c3ccccc3)CC2)cc1NC(C)=O	0.4	1.7	-18.0%	7.5	-0.8	-7.0
Cc1ccc(NC(=O)CSc2ncn[nH]2)cc1	-0.4	-0.4	-18.1%	1.4	9.1	-6.2
Cc1ccc(C)c(S(=O)(=O)N2CCN(C(=O)CSc3ccccc3F)CC2)c1	1.8	30.8*	-10.2%	5.7	-27.4	-8.3
COc1ccc(-n2nnnc2C2CCN(S(=O)(=O)c3cccc(Cl)c3C)CC2)cc1	2.2	0.2	-16.5%	-3.4	-2.5	-2.3
Cc1cc(C)n(-c2ccc(C(=O)OC(C)C(=O)Nc3ccc(C(N)=O)cc3)cc2)n1 (configuration not stated)	0.1	4.2	-16.6%	3.4	-31.0*	-4.4
Cn1c(=O)oc2cc(S(=O)(=O)N3CCCC(C(=O)N4CCN(c5cccc(Cl)c5)CC4)C3)ccc21 (configuration not stated)	-0.2	5.9	-16.4%	-9.1	-31.7*	-2.8
Cn1cccc1/C=C(/C#N)C(N)=S	-2.1	2.0	-11.7%	-26.0	-49.0*	-3.6
CNC(=S)N1N=C(c2ccc(C)cc2)CC1c1cc(OC)ccc1OC (configuration not stated)	0.4	4.4	-13.5%	-8.3	6.4	4.8
CC(C)OC(=O)c1sc2nc(-c3ccccc3)ccc2c1N	2.4	3.5	-16.0%	-2.7	5.2	-9.5
CCCNC(=O)Nc1nc2ccccc2s1	0.3	4.0	-2.7%	6.7	-72.5*	-14.7
Cc1csc2nc(COc3ccc(NC(=O)COc4ccc(F)cc4)cc3)cc(=O)n12	-0.4	8.3	-24.3%	-5.6	-16.9	-4.8
CCC(=O)Nc1ccc(CC)cc1-c1nc2ccccc2n(CC(=O)c2ccc(OC)cc2)c1=O	-0.2	0.3	-14.2%	1.8	-2.9	1.8
O=C(NCCc1csc(-c2cccnc2)n1)c1ccccc1	-0.2	0.2	-30.2%	0.2	-47.3*!	2.8
N#Cc1ccc(S(=O)(=O)N2CCCN(c3ccc(C(F)(F)F)cn3)CC2)cc1	1.2	2.8	0.4%	-13.2	-35.7*	-3.6
O=C(Nc1ccccc1)c1ccccc1NS(=O)(=O)c1ccc(Cl)s1	5.6	29.7	-21.2%	-2.9	-35.0*	-8.2
CC(=O)c1ccc(NC(=O)CSc2ccc3nc(-c4ccccc4)cn3n2)cc1	-0.4	0.6	-23.6%	3.9	4.3	-1.6
O=C(Cc1cccs1)Nc1nc(-c2ccc(F)cc2F)cs1	0.2	15.1	-5.0%	5.6	-43.7*	7.9
O=C1C(=O)N(Cc2ccco2)C(c2cccc(Cl)c2)/C1=C(\O)c1ccc2c(c1)OCCO2 (configuration not stated)	0.2	1.6	-19.6%	1.8	-52.8*	0.5
CC(=O)Nc1ccc(S(=O)(=O)N2CCN=C2SCc2ccc([N+](=O)[O-])cc2)cc1	1.0	18.4	-5.9%	12.3	-65.0*	-8.7
Cc1ccc(NC(=O)c2cc3ccccc3oc2=N)cc1	4.7	3.7	-16.8%	15.0	8.7	3.0
CCSc1nc(C)c(C)c(=O)[nH]1	-0.8	1.0	-19.7%	8.1	-23.8	-4.6
SMILES	TRHR agonist	D1 ag	USP1 inh	TRHR enhancer	D1 antag	D1 PAM
CCc1nc(N)c(C#N)c(-c2ccc(F)cc2)c1C	-0.1	0.8	-16.1%	2.9	-18.4	7.5
O=S(=O)(Nc1ccc(C(F)(F)F)cc1)c1ccc2c(c1)OCCO2	1.1	23.7	-22.7%	3.7	-11.7	-6.0
CCS(=O)(=O)c1ncc(Cl)c(C(=O)Nc2ccc(S(=O)(=O)N3CCCC(C)C3)cc2)n1 (configuration not stated)	0.1	0.7	-16.1%	3.3	-36.0*	-11.4
OC(COc1cccc2ccccc12)CN1CCN(c2cccc(Cl)c2)CC1 (configuration not stated)	1.8	4.3	?	6.4	12.4	11.1
Cc1ccc(C)c(N2CCN(S(=O)(=O)c3cc(C(=O)Nc4ccccc4C(F)(F)F)ccc3F)CC2)c1	0.4	-3.2	-14.2%	3.1	-13.9	-2.4
Cc1nn(C)c(Cl)c1NC(=O)OCc1ccc(Cl)cc1Cl	-0.1	25.1	-18.8%	-6.9	-37.2*	-9.2
COc1ccc(NCc2cc3cc4c(cc3n(CC(=O)Nc3cccc(F)c3)c2=O)OCO4)cc1	-0.7	152.9*	?	12.7	-5.3	4.5
O=C1Nc2ccccc2C12Nc1ccccc1-c1nc3ccccc3n12 (configuration not stated)	-0.4	37.1*	-7.0%	4.8	-25.5	-7.2
Cc1ccc(CNC(=O)Cn2c(=O)n(-c3ccc(C)cc3)c(=O)c3c2c2cc(C)ccc2n3C)cc1	-0.2	-1.8	-5.8%	18.3	-19.0	-2.8
Cc1cc(C)cc(NC(=O)C2CCN(c3cc(C)nc4c(-c5ccc(Cl)cc5)c(C)nn34)CC2)c1	0.1	0.5	-28.3%	17.8	6.0	1.8
